{
  "source": "PubChem BioAssay (NCATS)",
  "note": "Several values for one entry are separate records, joined by “and”; a condition that tells them apart may be missing. Equal values may be shown once. Inconclusive results are not listed. Values without a mark were called inactive. The call rests on the fitted dose curve; in most records, active means well fitted activation curve with a large enough effect; inconclusive means small, poorly fitted or top-dose-only effect; inactive means no such curve, though single readings can be large or run the other way.",
  "data": [
    {"molecular_target": "Cellular tumor antigen p53 (Homo sapiens) (UniProt P04637)", "sequence (P04637 whole entry, looked up)": "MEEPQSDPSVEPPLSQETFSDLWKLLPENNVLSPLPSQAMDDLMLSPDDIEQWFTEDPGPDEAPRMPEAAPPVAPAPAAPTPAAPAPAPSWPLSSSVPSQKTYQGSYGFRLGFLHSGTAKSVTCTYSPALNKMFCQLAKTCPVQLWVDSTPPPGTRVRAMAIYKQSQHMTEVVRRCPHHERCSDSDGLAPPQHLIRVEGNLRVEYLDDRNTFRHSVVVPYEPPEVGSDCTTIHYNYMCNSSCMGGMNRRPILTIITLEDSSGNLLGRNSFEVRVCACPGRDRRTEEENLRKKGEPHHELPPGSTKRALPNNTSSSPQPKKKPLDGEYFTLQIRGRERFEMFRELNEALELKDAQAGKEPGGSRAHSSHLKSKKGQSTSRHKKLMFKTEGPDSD", "test": "Primary qHTS for small molecule compounds that upregulate eGFP-tagged delta133p53alpha (in N-terminal) cells. (AID 2060322);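 further: cells pre-induced with doxycycline then dosed without doxycycline; series mostly up to about 56 µM; 0% = DMSO vehicle and 100% = reference activator; nearly all actives have a fitted effect of over 75% in size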", "conditions": "NCI-H358 eGFP-delta133p53alpha fluorescence, 24 h; activation: stronger effect = higher value", "source_text": "Assay Development and Screening Technology\nNational Center for Advancing Translational Sciences (NCATS),\nNational Institute of Health (NIH), Rockville, Maryland\nCellular senescence (CS) is one of the hallmarks of aging and age-related diseases. Senescent cells are characterized by an irreversible growth arrest, an increase in senescence-associated beta-galactosidase (SA-beta-gal) activity and p16INK4a expression, an activation of the DNA damage response pathways, and the emergence of a senescence-associated secretory phenotype (SASP).\nDelta133p53alpha, a human/primate-specific p53 protein isoform, delays or inhibits the induction of CS and SASP in various types of human cells, including progeria-derived fibroblasts, primary normal astrocytes, and CD8+ T lymphocytes. Induction of delta133p53alpha with small molecule compounds may provide therapeutic opportunities for inhibition of senescence/SASP-associated pathologies in progeria syndromes, astrocyte-mediated neuroprotection in neurodegenerative diseases, and possibly prevention and treatment of a wider range of senescence- and aging-associated diseases.\nHere we report the development and validation of a cell-based quantitative high throughput screening (qHTS) assay in 1,536-well format. This qHTS assay uses the NCI-H358 cell line with doxycycline-inducible expression of enhanced green fluorescent protein (eGFP)-tagged delta133p53alpha, which allows efficient and highly quantitative measurement of the protein levels.\nPROTOCOL TABLE (as described by Inglese J, Shamu CE and Guy RK. 2007)\nSEQUENCE No. (e.g., 1, 2, 3, etc.); […] (e.g., Cells, Incubation, Reagent, etc.); VALUE; DESCRIPTION.\n1; Cells; 4uL; 800 doxycycline treated cells / well in doxycycline-free media, 1536-well black, clear-bottom low base Aurora microplates.\n2; Compounds; 23 nL; Kalypsis pin tool (Wako) equipped with 1536-well pin heads, 5-azacytidine positive control.\n3; Incubation; 24 hr; 37C, 5% CO2; 95% relative humidity.\n4; Aspiration; 1x; BioTek EL406 washer dispenser (Agilent).\n5; Fixing; 3.5% paraformaldehyde, BioTek EL406 washer dispenser (Agilent).\n6; Washing; 1x PBS; BioTek EL406 washer dispenser (Agilent).\n7; Nuclei staining; 1:1000 dilution of Hoechst 33342 (Thermofisher), BioTek EL406 washer dispenser (Agilent).\n8; Incubation; 20 min; in the dark at room temperature.\n9; Washing; 2x, 1x PBS (ThermoFisher), BioTek EL406 washer dispenser (Agilent).\n10; Reagent; 10 uL; 1x PBS per well, sealed with clear adhesive tape.\nNOTES (numbers refer to sequence numbers above).\n1. NCI-H358 cells expressing eGFP-tagged delta133p53alpha were grown in T75 culture flasks and treated with doxycycline for 24h, at 10 ng/ml for eGFP-D133p53a cells (N-terminal cell) and 100 ng/ml for D133p53a-eGFP cells (C-terminal cells). Cells were trypsinized, counted using a Counted 3 Automated Cell Counter (Thermo Fisher), and diluted to a concentration of 200,000 cells/ml. A Multidrop Combi Reagent Dispenser (ThermoFisher) was used to dispense 800 cells/well in […] of doxycycline-free media, into 1536-well black/clear bottom low base plates (AuroraMicroplates).\n2. After plating cells, 23 nl of compound library, DMSO vehicle control or positive control (5-azacytidine) were transferred by Pin Tool (Wako). The plate map layout was the same for each plate: (column 1) non-doxycycline treated cells + DMSO vehicle control; (column 2) doxycycline treated cells + DMSO vehicle control baseline; (column 3) doxycycline treated cells + positive control 57.5 uM final concentration 5-azacytidine; (column 4) doxycycline treated cells + serial dilution of 5-azacytidine, 16-point 1:2 titration spanning 1.8 nM to […] final concentration; (columns 5-48) doxycycline treated cells + titration of library compounds.\n3. Cells were incubated at 37 °C, 5 % CO2, 95% RH with breathable metal lid for 24h.\n4-10. […] After two washes, 10 ul of 1X PBS (Thermo Fisher) was dispensed to each well. Clear adhesive plate seals (VWR) were applied and plates stored at 4 °C.\n11. […]", "values": [
      {"smiles": "CN1C(=O)CC[C@H]1c1cccnc1", "activation": "-11.7% and 28%"},
      {"smiles": "CC(=O)OC(C)(C)/C=C/C(=O)[C@](C)(O)[C@H]1C(O)C[C@@]2(C)[C@@H]3CC=C4[C@@H](C=C(O[C@@H]5O[C@H](CO)[C@@H](O)[C@H](O)[C@H]5O)C(=O)C4(C)C)[C@]3(C)C(=O)C[C@]12C", "note": "(stereo not given in full)", "activation": "22.3%"},
      {"smiles": "c1cc(-c2sc(-c3ccncc3)c(-c3ccncc3)c2-c2ccncc2)ccn1", "activation": "6.76%"},
      {"smiles": "CCCN(CCc1ccccc1)C1CCc2c(O)cccc2C1", "note": "(stereo not given)", "activation": "-29.6%"},
      {"smiles": "O=C(COc1ccc(C(=O)c2ccccc2)cc1)NC1CCN(Cc2ccccc2)CC1", "activation": "-6.68%"},
      {"smiles": "CO[C@@H]1[C@H](O)CCC2(CO2)[C@H]1[C@@]1(C)O[C@@H]1CC=C(C)C", "note": "(stereo not given in full)", "activation": "0.763%"},
      {"smiles": "O=c1c(-c2ccc(O)cc2)coc2cc(O[C@@H]3O[C@H](CO)[C@H](O)[C@H](O)[C@H]3O)ccc12", "activation": "8.65%"},
      {"smiles": "CC(C)(C)NC(=O)[C@@H](c1cccnc1)N(C(=O)c1ccco1)c1ccc(C(C)(C)C)cc1", "activation": "5%"},
      {"smiles": "O=C(O)c1ccc(N2C(=O)/C(=C/c3ccc(-c4ccc([N+](=O)[O-])cc4)o3)C=C2c2ccccc2)cc1", "activation": "24.3%"},
      {"smiles": "Cc1nc(-c2ccc(Cl)cc2)oc1COC(C)(C)C(=O)O", "activation": "1.67%"},
      {"smiles": "OC[C@H]1O[C@@H](Oc2ccc(O)c3cccc(O)c23)[C@H](O)[C@@H](O)[C@@H]1O", "activation": "-13%"},
      {"smiles": "O=C1NCc2nc3ccccc3c(=O)n2C1Cc1c[nH]c2ccccc12", "note": "(stereo not given)", "activation": "-7.63%"},
      {"smiles": "Cc1sccc1Br", "activation": "7.53%"},
      {"smiles": "CCCC(=O)C1(c2ccccc2)CCN(C(=O)[C@@H](Cc2ccc(OC)cc2)NC(=O)[C@@H](N)Cc2cncn2C)CC1", "activation": "4.3%"},
      {"smiles": "COC(=O)C1=C(C)NC(C)=C(C(=O)OCCCN2CCC(c3ccccc3)(c3ccccc3)CC2)C1c1cccc([N+](=O)[O-])c1", "note": "(stereo not given)", "activation": "2.93%"},
      {"smiles": "CC1OC(OC2C(OC3C(O[C@H]4CC[C@@]5(C)C(CC[C@]6(C)C5C(=O)C=C5C7CC(C)(C)CC(O)[C@]7(C)CC[C@]56C)C4(C)C)OC(C(=O)O)C(O)C3O)OCC(O)C2O)C(O)C(O)C1O", "note": "(stereo not given in full)", "activation": "2.29%"},
      {"smiles": "CC(C)=CCC/C(C)=C/Cc1ccc(O)c(C2OC(=O)c3cc(C(=O)O)cc(O)c32)c1O", "note": "(stereo not given)", "activation": "-1.53%"},
      {"smiles": "Nc1ccc(S(=O)(=O)Nc2nccs2)cc1", "activation": "18.4% and 0.333%"},
      {"smiles": "COC1/C=C/C(C)(O)C(SCC(N)C(=O)O)CC(=O)OC(C)C(C)CC/C=C/1C", "note": "(stereo not given)", "activation": "0.763%"},
      {"smiles": "Cc1c(F)cc(C(=O)NC2CC2)cc1-c1c(F)cn2c(C(C)(C)C)nnc2c1F", "activation": "-8.93%"},
      {"smiles": "CC(C)(C)c1ccc(-c2nc3c(N4CCN(Cc5ccc6nccnc6c5)CC4)cccc3[nH]2)cc1", "activation": "-2.86%"},
      {"smiles": "COc1cccc(-n2nc(C(=O)O)cc2-c2ccc(C3CCCCC3)c(Cl)c2)c1", "activation": "1.43%"},
      {"smiles": "C#C[C@]1(O)CC[C@H]2[C@@H]3CCC4=CC(=O)CC[C@@H]4[C@H]3CC[C@@]21CC", "activation": "-5.86%"},
      {"smiles": "COc1cc(C2Oc3c(OC)cc(CCCO[C@@H]4O[C@H](CO)[C@@H](O)[C@H](O)[C@H]4O)cc3C2CO)ccc1O", "note": "(stereo not given in full)", "activation": "-6.25%"},
      {"smiles": "CC(C)S(=O)(=O)Nc1ccc(F)c(C(=O)c2c[nH]c3ncc(-c4cccnc4)cc23)c1F", "activation": "28.6%"},
      {"smiles": "COc1ccc(-n2c(SCC#N)nc3sc4c(c3c2=O)CCCC4)cc1", "activation": "-16.1%"},
      {"smiles": "N#Cc1cc([N+](=O)[O-])c2sc(C(N)=O)[n+]([O-])c2c1", "activation": "-56.4%"},
      {"smiles": "COc1cc(C(C)C)c(Oc2cnc(N)nc2N)cc1I", "activation": "3.67%"},
      {"smiles": "Cc1cc(=O)oc2cc(O[C@@H]3SC[C@@H](O)[C@H](O)[C@H]3O)ccc12", "activation": "23.2%"},
      {"smiles": "N#CC1(c2ccc(F)cc2)CCC(=O)CC1", "activation": "-18.6%"},
      {"smiles": "C[C@H]1O[C@H](O[C@H]2[C@H](O)[C@@H](O)[C@@H](O[C@H]3[C@H](O)[C@@H](O)C(O)O[C@H]3CO)O[C@H]2CO)[C@H](O)[C@@H](O)[C@H]1N[C@H]1C=C(CO)[C@@H](O)[C@H](O)[C@@H]1O", "note": "(stereo not given in full)", "activation": "140%"},
      {"smiles": "O=C(NCc1ccc(F)cc1)C(=O)c1c[nH]c2ccccc12", "activation": "5.73%"},
      {"smiles": "C/C(=C/CO)CC[C@@H]1[C@@](C)(O)CCC2C(C)(C)CCC[C@]21C", "note": "(stereo not given in full)", "activation": "-7.14%"},
      {"smiles": "C=C1C(=O)O[C@@H]2C[C@H](C)[C@@]3(O)C=C(C(C)=O)[C@]4(CC3C[C@H]12)C(=O)O[C@H]1C[C@@H](C)C(CCC(C)=O)=CC[C@H]14", "note": "(stereo not given in full)", "activation": "4.46%"},
      {"smiles": "CC(=O)OC[C@]12[C@H](OC(C)=O)C(=O)[C@@H]3[C@@H](OC(C)=O)[C@@]14O[C@@]3(C)COC(=O)c1cccnc1[C@@H](C)[C@H](C)C(=O)O[C@@H]([C@H](OC(C)=O)[C@@H]2OC(C)=O)[C@]4(C)O", "activation": "-13.7%"},
      {"smiles": "CCC(=O)c1ccc(O)cc1", "activation": "-10%"},
      {"smiles": "c1ccc2c(CC3=NCCN3)cccc2c1", "activation": "-10%"},
      {"smiles": "COc1cc(CN(CCN)C(=O)c2cccs2)ccc1OCc1ccccc1", "activation": "24.3%"},
      {"smiles": "CCCC1=CC2=C(CO1)C(=O)C(C)(OC(=O)c1c(C)cc(OC)cc1O)C(O)C2", "note": "(stereo not given)", "activation": "-24.4%"},
      {"smiles": "CC(=O)N1CCN(NC(=O)c2ccc(F)cc2)CC1", "activation": "-2.39%"}
    ]}
  ]
}
